Bead autofluor: compound fluorescence in toxin protease inhibitor counterscreen. compound autofluorescence counterscreen, microsphere flow cytometry; active compounds read high. fluorescence intensity (no concentration beside the values). hit rate 3.1% among 360,000. AID 624483; in the data active = fluorescence intensity above about 16000; inconclusive = no clear call, values can overlap the other calls
BoNT-F LC inh: inhibitors of Botulinum neurotoxin F light chain protease | hit rate 0.22% among 360,000 | AID 588497 | Multiplex microsphere protease cleavage assay, flow cytometry | inhibition, % at 10 µM; in the data active = inhibition above about 35%, passing the limit was not always enough; inconclusive = no clear call, values can overlap the other calls; note: plate controls were buffer without enzyme for full effect and enzyme alone for no effect
BoNT-A LC inh2: blocks Botulinum neurotoxin A light chain protease; multiplex microsphere protease substrate cleavage, flow cytometry; inhibition, % at 10 µM; hit rate 0.17% among 360,000; note: plate controls were buffer without enzyme for full effect and enzyme alone for no effect
Anthrax LF prot: blocks Bacillus anthracis lethal factor protease. P15917. hit rate 0.12% among 360,000. inhibition, % at 10 µM. AID 588501. multiplex microsphere protease cleavage assay, LF; note: plate controls were buffer without enzyme for full effect and enzyme alone for no effect
MazEF act: activators of E. coli MazEF toxin-antitoxin RNase. P0AE70. FAM/BHQ RNA-DNA oligo cleavage fluorescence, 5 h. activation, % at 20 µM. hit rate 0.32% among 350,000; in the data active = activation above about 50%
The depositor's hits bear a star. Rows were chosen to be rich in hits. Some 3.7% of all compounds tested hit in one or more screens of this group. Cut-off read from the data, not from the text of the source, unless noted: active = inhibition above about 30%; inconclusive = no clear call, values can overlap the other calls; inactive = below that.

Screening CCC(=O)N1CCc2cc(S(=O)(=O)NCCC(=O)N3CC=C(c4ccccc4)CC3)ccc21 returned Bead autofluor 22498*, BoNT-F LC inh -4, BoNT-A LC inh2 -2 and Anthrax LF prot -1.
Cc1ccc(C(=O)Nc2ncc(Cc3ccccc3)s2)o1 was read as Bead autofluor 24322*, BoNT-F LC inh -3, BoNT-A LC inh2 -1, Anthrax LF prot -1 and MazEF act 1.
`O=c1ccc(-c2ccc(S(=O)(=O)Nc3cccc(Br)c3)o2)n[nH]1` gave Bead autofluor 5394, BoNT-F LC inh -5, BoNT-A LC inh2 0, Anthrax LF prot 3 and MazEF act 8.
For CC(=O)c1sc(NC(=O)c2oc3ccc(F)cc3c2C)nc1C the results were Bead autofluor 2847, BoNT-F LC inh 6, BoNT-A LC inh2 0, Anthrax LF prot -7 and MazEF act -10.
COc1cccc(-c2cc(C(=O)Nc3cccnc3Cl)no2)c1 was read as Bead autofluor 5786, BoNT-F LC inh -1, BoNT-A LC inh2 0, Anthrax LF prot 0 and MazEF act -7.
`CN(C)c1ccc(/C=N/NC(=O)c2ccccn2)cc1` gave Bead autofluor 6090, BoNT-F LC inh 1, BoNT-A LC inh2 0, Anthrax LF prot -7 and MazEF act 5.
`COc1ccc(NC(=O)CSc2nc(N)c(C#N)cc2C#N)cc1` gave Bead autofluor 7786, BoNT-F LC inh 1, BoNT-A LC inh2 1, Anthrax LF prot -3 and MazEF act -14.
For NC(=O)c1nsc(C(=O)N(Cc2ccc(F)cc2)C(C(=O)NC2CCCC2)c2ccco2)c1N (stereo not given) the results were Bead autofluor 3733, BoNT-F LC inh 9, BoNT-A LC inh2 4, Anthrax LF prot 0 and MazEF act 7.
`O=C(O)CCCc1nc(-c2ccccc2)no1` gave Bead autofluor 16634*, BoNT-F LC inh -2, BoNT-A LC inh2 0, Anthrax LF prot -3 and MazEF act -9.
Screening CN(C)c1ccc(/C=C2\SC(=S)N(Nc3ncc(C(F)(F)F)cc3Cl)C2=O)cc1 returned Bead autofluor 10036, BoNT-F LC inh 14, BoNT-A LC inh2 6, Anthrax LF prot 4 and MazEF act 52*.
`CCOC(=O)c1ccccc1NC(=O)CSc1nnc(COc2ccccc2C)n1C` gave Bead autofluor 17960*, BoNT-F LC inh 7, BoNT-A LC inh2 inconclusive, Anthrax LF prot -1 and MazEF act -10.
OC(c1cccc(Cl)c1)c1nc(-c2cccc3cccnc23)cs1 (stereo not given) was read as Bead autofluor 2976, BoNT-F LC inh -8, BoNT-A LC inh2 0 and Anthrax LF prot -4.
Screening CCOc1ccc(CCNC(=O)COC(=O)c2ccccc2O)cc1OCC returned Bead autofluor 4503, BoNT-F LC inh 0, BoNT-A LC inh2 0, Anthrax LF prot -1 and MazEF act 7.
S=C(NCCC1=CCCCC1)Nc1ccc(Cl)cc1 was read as Bead autofluor 2590, BoNT-F LC inh 10, BoNT-A LC inh2 0, Anthrax LF prot -4 and MazEF act 5.
For Cc1ccc(C)c(Nc2nc3c(S(=O)(=O)c4ccccc4)nnn3c3ccccc23)c1 the results were Bead autofluor 2021, BoNT-F LC inh 0, BoNT-A LC inh2 0, Anthrax LF prot 1 and MazEF act 135*.
`COC(=O)c1cc(F)c(-n2cncn2)c(F)c1` gave Bead autofluor 16245*, BoNT-F LC inh -3, BoNT-A LC inh2 inconclusive, Anthrax LF prot 2 and MazEF act -2.
`CCSc1nnc(NC(=O)c2cccs2)s1` gave Bead autofluor 22159*, BoNT-F LC inh 0, BoNT-A LC inh2 1, Anthrax LF prot 2 and MazEF act 2.
CCOc1ccc(Cl)cc1-c1cc(C(=O)NCCc2ccncc2)[nH]n1 was read as Bead autofluor 3109, BoNT-F LC inh 7, BoNT-A LC inh2 -1 and Anthrax LF prot 3.
`NC(=S)NN=C(c1ccc(F)cc1)C1CC1` gave Bead autofluor 4164, BoNT-F LC inh -7, BoNT-A LC inh2 0, Anthrax LF prot -6 and MazEF act 11.
Cc1nc2ccc(NS(=O)(=O)c3ccc(C)c(C)c3)cc2s1 was read as Bead autofluor 3345, BoNT-F LC inh -23, BoNT-A LC inh2 -1, Anthrax LF prot -1 and MazEF act -13.

Screens: PubChem BioAssay, several laboratories
